The list is not random: actives were taken first. Their share in the collection is about 9.7%.
M1 agonist = agonists of M1 muscarinic receptor | CHO-M1 cells, Fluo-4 calcium fluorescence, agonist mode; active compounds read high | B-score at 10 µM | AID 626 | 64,000 compounds, 3% hits;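 active = fluorescence rise, raw or as B-score row- and column-corrected plate score, outside the 99.7% band of its plate's samples, either direction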
M1 antagonist = blocks the rat M1 muscarinic receptor response to acetylcholine | P08482 | CHO-M1 cells, Fluo-4 calcium, ACh EC80 antagonist mode; active compounds read low | B-score at 10 µM | 64,000 compounds, 3.4% hits | AID 628;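 active = calcium fluorescence response, raw or row-and-column corrected B-score, differing from the plate sample mean either way at a set confidence level, mostly lower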
A340 absorber = compounds absorbing at 340 nm; compound absorbance at 340 nm, fold over control; fold change at 10 µM; 65,000 tested, under 10 active; AID 708;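 active = at 10 µM dose, initial 340 nm absorbance at least 2 fold that of control wells; inactive = change under 2 fold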;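 note: initial absorbance extrapolated from kinetic A340 decline of NADH oxidation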
BAP1 inh = blocks human BAP1 ubiquitin-AMC hydrolysis; recombinant BAP1, Ub-AMC hydrolysis fluorescence kinetic; active compounds read low; Q92560; 72,000 compounds, 0.48% hits; calls only at 20 µM; AID 436;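 active = activity remaining at or below 50% of control, provided the compound also passes the data quality filters; inactive = the rest, including low values that fail the filters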;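 note: 100% = DMSO wells rate and 0% = substrate alone blank rate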
Fluor 339 460 = intrinsic fluorescence of library compounds, ex339/em460 – biochemical, MLSMR library, data from DPM-DC assay, artefact control, profiling panel; compound autofluorescence, ex339/em460 nm, NADH buffer; active compounds read high; 1 = no-compound wells, NADH background; fluorescence fold increase at 10 µM; 65,000 compounds, 5.5% hits; AID 709;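 active = at 10 µM, mean starting fluorescence two-fold or more over control wells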;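 note: signal is the first read of a kinetic run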
WNV protease inh = inhibitors of West Nile virus NS2B-NS3 protease. P06935. WNV NS2B-NS3 protease, fluorogenic substrate Ex360/Em465; active compounds read low. z-score (concentration not given with the values). 65,000 compounds, 0.18% hits. AID 577; in the data active = z-score below about -3
Target sequence (P06935 1371-1501 limits assumed): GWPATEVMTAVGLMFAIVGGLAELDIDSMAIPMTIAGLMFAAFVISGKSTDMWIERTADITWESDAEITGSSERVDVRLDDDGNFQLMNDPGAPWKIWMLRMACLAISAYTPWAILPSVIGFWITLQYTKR
Target sequence (P06935 1502-1679 limits assumed): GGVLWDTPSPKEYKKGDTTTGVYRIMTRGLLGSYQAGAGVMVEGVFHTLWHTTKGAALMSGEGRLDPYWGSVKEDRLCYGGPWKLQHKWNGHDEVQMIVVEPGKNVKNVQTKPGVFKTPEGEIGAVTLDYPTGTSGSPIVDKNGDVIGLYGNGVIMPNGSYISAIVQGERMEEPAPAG
* = called active by the depositor; i = inactive; . = no result shown.

SMILES	M1 agonist	M1 antagonist	A340 absorber	BAP1 inh	Fluor 339 460	WNV protease inh
CCN(CC)S(=O)(=O)c1ccc2[nH]cc(C(=O)NCCN3CCCCCC3)c(=O)c2c1	-0.74	-0.304	1.06	i	2.92*	1.72
COc1ccccc1-c1nc(C#N)c(N2CCN(C(c3ccccc3)c3ccccc3)CC2)o1	-0.939	0.0125	1.06	.	3.85*	-0.4
Cc1ccc2nc(C(O)C(O)c3nc4ccc(C)cc4[nH]3)[nH]c2c1 (stereo not given)	-2.53	0.488	1.03	.	1.17	0.31
CCCCn1c(NC(=O)c2ccc(F)cc2)c(C#N)c2nc3ccccc3nc21	0.549	0.235	1.04	.	5.01*	-0.8
CC(C)c1cc(NCCCN2CCOCC2)n2c(nc3ccccc32)c1C#N	1.13	0.16	1.08	.	2.3*	-0.16
COc1ccc(C(=O)Nc2nc3cc(OC)c(OC)cc3c(=O)[nH]2)cc1	-0.13	10.3*	1.13	i	1.14	0.5
O=C(NCc1cccs1)c1cnn2cccnc12	1.54	0.437	1.1	i	2.12*	0.69
COc1cc2c(cc1OC)-c1cc(NCc3ccccn3)nc(=O)n1CC2	-1.03	-0.218	1.18	i	3.35*	-0.99
COC(=O)c1cc(OC)c(OC)c(OC)c1N	-0.0823	0.109	1.06	i	2.3*	-0.82
O=c1c2c(nc3c(-c4ccc(Cl)cc4)c[nH]n13)CCCC2	0.267	-0.0319	1.04	i	4.12*	-0.11
COc1ccc(CN(CCCN2CCOCC2)C(=O)Nc2cccc(Cl)c2)cc1OC	-0.0773	-0.072	1.01	i	1.14	-0.41
Cc1ccc2cc(-c3noc(C(C)(C)C)n3)c(=O)[nH]c2c1	-0.468	-1.07	1.11	.	3.88*	-0.75
Clc1ccccc1N=c1oc2ccccc2cc1-c1nc2ccccc2[nH]1	.	.	.	i	.	.
COc1ccc2[nH]c(=O)c(CN(Cc3ccc4c(c3)OCO4)C(C)=O)cc2c1	-0.445	-1.48	1.09	i	1.52	1.54
COc1ccccc1-c1nnc2sc(-c3ccc(N(C)C)cc3)nn12	-0.166	-0.771	1.04	i	2.32*	-0.6
CCOc1cccc2cc(C(N)=O)c(=Nc3sc4c(c3C(N)=O)CCCC4)oc12	.	.	.	i	.	.
COc1cc(C2C(C#N)=C(N)Oc3cc(C)n(Cc4ccccn4)c(=O)c32)cc2c1OCO2 (stereo not given)	33.8*	-10*	1.01	.	1.11	-0.23
CC1CCN(S(=O)(=O)c2ccc(C(C)(C)C)cc2)CC1	.	.	.	i	.	.
CCC(=O)Nc1ccc([N+](=O)[O-])cc1C	.	.	.	i	.	.
CCOC(=O)c1ccc2ncc(C(=O)OCC)c(NCc3ccco3)c2c1	0.018	-0.756	1.08	.	3.78*	-0.38
O=C(c1cccc(S(=O)(=O)N2CCOCC2)c1)N1CCCc2ccccc21	-0.83	-0.0889	1.01	.	1.1	0.05
COc1ccc(CCNC(=O)CC2Nc3ccccc3NC2=O)cc1 (stereo not given)	-0.792	1.7	0.99	.	2.12*	-0.52
COCCn1c(N)c(C(=O)Nc2sc3c(c2C(=O)OC)CCCC3)c2nc3ccccc3nc21	-0.221	-0.137	1.05	i	1.12	-0.29
CCOc1ccccc1NC(=O)CCC(=O)Nc1ccc2nc(N3CCN(C)CC3)cc(C)c2c1	-0.125	-0.371	1.07	.	3.8*	1.08
c1ccc(Nc2nc(N3CCOCC3)nc(N3CCOCC3)n2)cc1	0.23	-0.0774	1.05	i	1.01	0.75
SMILES	M1 agonist	M1 antagonist	A340 absorber	BAP1 inh	Fluor 339 460	WNV protease inh
Cc1cc(N2CCC(C)CC2)nc2ccc(N3C(=O)CCC3=O)cc12	0.381	-0.886	1.03	.	5.04*	0.8
Cc1[nH]c(=O)[nH]c(=O)c1[N+](=O)[O-]	.	.	.	i	.	.
COc1ccccc1NC(=O)N(Cc1cc2cc(OC)c(OC)cc2[nH]c1=O)CC1CCCO1 (stereo not given)	1.42	-0.52	1.14	i	2.71*	-0.65
CCOC(=O)c1c(C)n(C)c2ccc(OCC(O)CN3C(=O)c4ccccc4S3(=O)=O)cc12 (stereo not given)	7.22*	-0.807	1.05	i	1.11	-1.28
COCCN1C=C(C(=O)OC)C(c2ccc3c(c2)OCO3)C(C(=O)OC)=C1	-0.993	0.336	1.08	i	2.13*	-0.9
Cc1ccc2cccc(OCC(=O)NCc3ccco3)c2n1	-0.616	-0.488	0.99	i	1.05	0.27
O=c1c2ccccc2nc2c3ccccc3c(N3CCOCC3)nn12	2.82*	-1.2	1.08	i	1.93	-0.43
O=C(Nc1ccc2oc(-c3ccccc3)nc2c1)c1ccc2c(c1)OCCO2	-0.706	-0.239	1.04	.	3.19*	-0.45
CCOCCCn1cnc2c(c1=O)c1nc3ccccc3nc1n2-c1ccc(C)cc1	0.682	0.539	1.1	.	1.2	-0.09
CC1=C(C(=O)Nc2cccc(C)n2)C(c2ccc3c(c2)OCO3)C2=C(CC(c3ccco3)CC2=O)N1 (stereo not given)	-1.15	0.755	1.13	i	2.32*	0.65
Cc1nc(-c2ccc3c(c2)OCO3)cs1	-0.673	0.771	0.99	.	1.07	-0.33
Cc1cccc2cc(CN(Cc3nnnn3Cc3ccco3)C3CCCC3)c3nnnn3c12	-0.394	2.41*	1.01	i	1.09	0.44
Cc1nn(-c2ccccc2)c2nc(-c3ccco3)cc(C(=O)O)c12	0.573	0.264	1.22	i	2*	-0.64
COc1ccccc1S(=O)(=O)Cc1ccc(C(=O)N2CCCC2)o1	-0.986	0.208	1.03	i	1.05	-0.3
CCOC(=O)c1cnc2c(-c3ccccc3)cnn2c1N	0.416	0.328	1.07	i	2.11*	-0.32
Cc1nc2oc3c(NCC4CCCO4)ncnc3c2c2c1COC(C)(C)C2 (stereo not given)	-1.37	0.359	1.03	i	2.14*	-0.02
CCOc1ccc(C2C(C(=O)OC)=CN(CCOC)C=C2C(=O)OC)cc1	0.00326	1.49	1.08	.	2.47*	2.68
CCN(CC)CCNc1nc(-c2ccco2)c2c(c1C#N)CC(C)(C)OC2	-0.681	-0.922	1.06	i	2.33*	0.24
Cc1cc(OC(C)C(=O)N2CCN(Cc3ccc4c(c3)OCO4)CC2)ccc1Cl (stereo not given)	.	.	.	i	.	.
CCc1c(C)c2ccc(OCC(=O)OC)cc2oc1=O	0.361	-1.26	1.03	i	2.94*	-0.86
CCOc1c(C(N)=O)c(-c2ccccc2)c2c(=O)[nH]c3ccccc3n12	-0.55	-0.0137	1.07	.	3.82*	-0.64
Nc1nc(C(=O)N2CCOCC2)nn1S(=O)(=O)c1ccc(Cl)cc1	0.83	0.13	1	i	1.1	-0.78
CN(C)c1nc(OCCOC(=O)COc2ccc(Cl)cc2Cl)nc(N(C)C)n1	-1.01	0.324	1.01	i	1.14	-0.11
Cc1ccc(S(=O)(=O)c2c(N)n(NC(=O)c3ccco3)c3nc4ccccc4nc23)cc1	-0.187	-0.364	1.04	i	3.76*	1.11
CCOC(=O)C1CCN(Cc2cn[nH]c2-c2ccccc2)CC1	-0.0868	-0.852	1.03	.	3.83*	-0.52
CCCC(C(=O)NC1CCCC1)N(Cc1cccs1)C(=O)c1snc(C(N)=O)c1N (stereo not given)	4.07*	-0.815	1.05	i	1.56	-0.15
COc1ccc(N2CCN(C(=O)CCNS(=O)(=O)c3ccc4c(c3)CCC(=O)N4)CC2)cc1	0.147	-0.0399	1.03	.	2.07*	-1.69
CCCc1cc(NCCN2CCOCC2)n2c(nc3ccccc32)c1C#N	-0.0759	-0.519	1.02	.	2.34*	0.48
CCN(CC)C(=O)c1sc2nc(-c3ccccn3)[nH]c(=O)c2c1C	0.123	-0.386	1.13	.	3.35*	3.9
O=C(Nc1ccc2oc(-c3ccc(F)cc3)nc2c1)c1cccc([N+](=O)[O-])c1	.	.	.	i	.	.

Source: PubChem
